According to ChEMBL document CHEMBL4513149, “CO-ADD screening of MMV (CH) - MMV compounds” (2021):
Results with a measured potency or affinity are listed apart.

Key:
[1] = test system: Klebsiella pneumoniae; details: Concentration 20 uM; ASSAY_TEST Inhibition of Bacterial Growth; detection method Absorption (OD600); MEDIA CAMHB; plate type 384well; NBS; CORNING #3640; time 18 hr
[2] = test system: Candida albicans; details: 20 µM
[3] = test system: Cryptococcus neoformans; details: Concentration 20 uM; ASSAY_TEST Inhibition of Fungal Growth; detection method Resazurin; Absorption (OD600-OD570); plate type 384well; NBS; CORNING #3640

Structure (SMILES) | Inhibition [1] [%] | Inhibition [2] [%] | Inhibition [3] [%]
CCn1cnc2c(Nc3cc(F)cc(F)c3)nc(C#N)nc21 | 8.51 | 3.4 | -1.23
NCC(=O)N1CCn2c(nc(-c3ccccc3)c2Nc2ccc3c(c2)OCO3)C1 | 4.52 | 3.31 | 7.53
CC(C)n1nc(-c2cc3c(Cl)cccc3[nH]2)c2c(N)ncnc21 | 6.59 | 5.11 | -4.09
CN(C)CCNC(=O)N1CCCN(c2ncnc3cc(-c4ccccc4)sc23)CC1 | 15.92 | 2.85 | -8.19
Cc1nc(-c2ccccn2)nc(NCCc2ccc(S(C)(=O)=O)cc2)c1Cl | 10.15 | 4.79 | 2.36
Cc1cc(C)nc(-n2nc(C)cc2Nc2ccccc2)n1 | 15.33 | 11.7 | 39.43
Cc1cc(C(=O)Nc2ccc(-c3ccccc3)cc2)no1 | 16.31 | 4.46 | -3.33
O=C(Nc1ccccc1-c1nc2c(C(=O)O)cccc2o1)c1ccccc1 | 1.94 | 5.59 | -2.58
Nc1ncnc2c1c(-c1cnc3ccccc3c1)nn2CC1CCNCC1 | 4.12 | 2.53 | -1.76
O=C(NCc1cc(Cl)cc(Cl)c1)c1c(C(F)(F)F)nc2ccccn12 | 15.19 | 8.03 | -5.43
COc1ccc(-c2cncc3ccc(C(=O)NCCCn4ccnc4)nc23)cc1 | 3.32 | 4.61 | -8.59
Cc1cc(C)n(-c2ccc(NC(=O)C3CCN(Cc4cnc(C)s4)CC3)cc2)n1 | 8.14 | 2.85 | -6.76
Clc1cccc(CO[C@H]2CCc3ccccc3[C@@H]2n2ccnn2)c1 | 8.29 | 10.9 | -3.55
CC(Oc1ccccc1)C(=O)Nc1nc(-c2ccccn2)cs1 (configuration not stated) | -2.79 | -0.26 | -5.96
CC(C)(C)c1ccc(N[C@@H]2CCCC[C@H]2NC(=O)c2ccco2)cc1 | -12.61 | 5.24 | -2.08
Cc1ccc2cc(C3NC(=O)c4ccccc4N3)c(Cl)nc2c1 (configuration not stated) | 19.35 | 3.16 | -7.26
CCOc1ccc(-c2nc(CNCCc3ccc(F)cc3)cs2)cc1 | 12.06 | 7.53 | -5.87
CS(=O)(=O)c1cccc(-c2cnc3[nH]cc(-c4ccc(CCC(=O)O)cc4)c3c2)c1 | 6.09 | 11.3 | -4.04
N=C(N)c1ccc(-c2cc(-c3ccccc3)on2)cc1 | 18.39 | 3.34 | -9.38
N#CCN(CCCCN1CCN(c2ccc(F)cc2)CC1)C(=O)OCc1ccccc1 | 11.82 | 2.42 | -5.61
CC(C)(C)n1nc(Cc2cccc3ccccc23)c2c(N)ncnc21 | 2.54 | 3.16 | -9.17
Cl.O=C(Nc1ccc(N2CCNCC2)nc1)c1oc(-c2ccccc2)nc1C(F)(F)F | 2.54 | 2.72 | -3.82
Cc1cc(OCC(=O)Nc2ccc(C(C)C)cc2)n(C)c(=O)c1C#N | -7.95 | 4.91 | 4.44
CCC(Sc1nc2ccccc2o1)C(=O)Nc1nnc(C)s1 (configuration not stated) | -2.47 | 4.83 | -9.17
CN1CCC(c2cc(-c3ccncc3)c(-c3ccc(F)cc3)[nH]2)CC1 | 5.43 | 0.45 | 8.69
Nc1cccnc1Nc1ccc(Cl)cc1 | 2.25 | 1.73 | -10.6
Cc1noc(C)c1COc1cccc(C(=O)N=c2[nH]cccc2C)c1 | 14.67 | 1.92 | -9.25

Structure (SMILES) | Inhibition [1] [%] | Inhibition [2] [%] | Inhibition [3] [%]
Nc1nccc2ccc(Oc3ccncc3)cc12 | 18.43 | 1.98 | -6.05
FC(F)(F)c1cc(NCCc2ccccc2)nc(-c2ccccn2)n1 | -3.94 | 1.73 | -6.05
Nc1nccc2ccc(-c3ccc4nccn4c3)cc12 | 18.72 | 2.07 | -1.17
NC(=O)c1cc(-c2ccsc2)ccc1OCCOc1ccccc1 | 14.24 | 1.34 | -0.49
O=C(c1cc2ccccc2o1)N1CCN(Cc2ccc3c(c2)OCO3)CC1 | 9.23 | -0.54 | -15.32
COc1cccc(-c2cc3c(Nc4cccnc4)nccc3[nH]2)c1 | 4.5 | 3.5 | -6.63
Cc1cccc(NC(=O)c2cc(S(=O)(=O)N(C)c3ccc(F)cc3)ccc2Cl)n1 | 14.02 | 9.46 | -4.89
CC1COC2(CCN(c3nc(=O)c4cc(C(F)(F)F)cc([N+](=O)[O-])c4s3)CC2)O1 (configuration not stated) | 8.31 | 2.39 | -12.38
O=C1[C@@H](Oc2ccccc2)[C@@H](c2ccc(Cl)cc2)N1CCn1cnc2c(NCc3ccccc3)ncnc21 | 2.13 | 33.5 | -6.99
Cc1cc(C)cc(COc2ccc3c(C)c(CCC(=O)O)c(=O)oc3c2C)c1 | 9.77 | 6.48 | -0.19
Cc1ccc2[nH]c3c(NCCN(C)C)ncnc3c2c1 | 16.4 | 2.94 | -5.96
CN1CCN(S(=O)(=O)c2ccc(-c3ccc4c(Nc5ccc6nn[nH]c6c5)ccnc4c3)cc2)CC1 | 5.15 | 4.6 | -7.38
COc1cncc(-c2cncc(N3CCN(c4ccncc4)CC3)n2)c1 | 19.7 | 3.12 | 4.32
CCS(=O)(=O)N(Cc1ccco1)Cc1cc2ccc(C)cc2nc1O | 2.3 | 3.52 | -6.36
COc1ccc(-c2nc(-c3cccc(NC(=O)Cc4ccc(F)cc4)c3)no2)cc1OC | 13.72 | 23 | -5.03
Cc1cc(C)n2nc(C(=O)Nc3cc(C(F)(F)F)ccc3N3CCOCC3)nc2n1 | 15.61 | 5.28 | -4.53
CN1CCCN(C(c2ccccc2)c2ccc(Cl)cc2)CC1 (configuration not stated) [HOMOCHLORCYCLIZINE] | 10.44 | 2.84 | -6.27
CC1=NN(c2nc3ccccc3s2)C(=O)C1Cc1cccc2ccccc12 (configuration not stated) | 10.99 | 19.6 | -5.86
O=C(NCCc1c[nH]c2ccccc12)c1cc2ccccc2oc1=O | 9.33 | 4.19 | -9.92
O=C1Nc2ccc(Br)cc2C12NCCc1c2[nH]c2ccccc12 (configuration not stated) | 4.49 | 2.19 | -1.68
Cc1cc(Cl)ccc1NC(=O)CCc1ccc(S(=O)(=O)NCC(C)C)cc1 | 8.81 | 1.81 | -9.04
CC(C)C(NC(=O)Cc1cccc2ccccc12)C(=O)Nc1cccc(C#N)c1 (configuration not stated) | 13.86 | 6.6 | -4.4
NC(=O)c1cc(Br)ccc1OCCOc1ccccc1 | 10.17 | 10.7 | -9.83
CNc1snc(C)c1C(=O)NCCOc1ccc(OC)cc1 | 10.83 | 3.15 | 1.78
Nc1ncnc2c1ncn2C[C@@H](O)[C@@H](O)C(=O)O [ERITADENINE] | 17.23 | 3.88 | -6.54
CCCc1ccc(S(=O)(=O)Nc2ccc(CN3CCN(CC4CC4)CC3)cc2)cc1 | 16.66 | 4.6 | -0.39
COc1ccc(C(=N)N)cc1-c1cn(-c2ccc(C(=N)N)cc2)nn1.Cl.Cl | 8.73 | 3.44 | 4.63
